Test results reported in PubChem BioAssay (Tox21).
Unmarked numbers belong to inactive results. Records with an inconclusive call do not appear. Activity calls are given as the source filed them. Unless noted, calls follow the shape of the dose curve; as a rule, active = well fitted curve in the direction sought with a large enough effect in the repeat runs; inconclusive = weak or mixed curves; inactive = no such curve, though single readings can be large; an effect the other way counts as inactive or inconclusive.

biological target: Androgen receptor (Homo sapiens) (UniProt P10275); experiment: qHTS assay to identify small molecule antagonists of the androgen receptor (AR) signaling pathway (AID 743035; active = well fitted inhibition curve with a large enough effect in the signal ratio in the repeat runs, not every such curve was filed as active; the % refers to the signal ratio); details: HEK293 AR-UAS-bla, R1881-stimulated, beta-lactamase FRET, 16 h; series mostly up to 58.5 µM; activity change, negative = inhibition: at the top concentration
How it was run: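 Antagonism is scored as loss of R1881-driven beta-lactamase reporter expression in HEK293 cells carrying the reporter under a UAS element, after 16 h co-treatment at 37C and a 2 h room-temperature FRET substrate read.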
% is scaled to controls: 0 for no effect and ±100 for the full control effect.

Chain of Androgen receptor (Homo sapiens) (P10275 whole entry, looked up): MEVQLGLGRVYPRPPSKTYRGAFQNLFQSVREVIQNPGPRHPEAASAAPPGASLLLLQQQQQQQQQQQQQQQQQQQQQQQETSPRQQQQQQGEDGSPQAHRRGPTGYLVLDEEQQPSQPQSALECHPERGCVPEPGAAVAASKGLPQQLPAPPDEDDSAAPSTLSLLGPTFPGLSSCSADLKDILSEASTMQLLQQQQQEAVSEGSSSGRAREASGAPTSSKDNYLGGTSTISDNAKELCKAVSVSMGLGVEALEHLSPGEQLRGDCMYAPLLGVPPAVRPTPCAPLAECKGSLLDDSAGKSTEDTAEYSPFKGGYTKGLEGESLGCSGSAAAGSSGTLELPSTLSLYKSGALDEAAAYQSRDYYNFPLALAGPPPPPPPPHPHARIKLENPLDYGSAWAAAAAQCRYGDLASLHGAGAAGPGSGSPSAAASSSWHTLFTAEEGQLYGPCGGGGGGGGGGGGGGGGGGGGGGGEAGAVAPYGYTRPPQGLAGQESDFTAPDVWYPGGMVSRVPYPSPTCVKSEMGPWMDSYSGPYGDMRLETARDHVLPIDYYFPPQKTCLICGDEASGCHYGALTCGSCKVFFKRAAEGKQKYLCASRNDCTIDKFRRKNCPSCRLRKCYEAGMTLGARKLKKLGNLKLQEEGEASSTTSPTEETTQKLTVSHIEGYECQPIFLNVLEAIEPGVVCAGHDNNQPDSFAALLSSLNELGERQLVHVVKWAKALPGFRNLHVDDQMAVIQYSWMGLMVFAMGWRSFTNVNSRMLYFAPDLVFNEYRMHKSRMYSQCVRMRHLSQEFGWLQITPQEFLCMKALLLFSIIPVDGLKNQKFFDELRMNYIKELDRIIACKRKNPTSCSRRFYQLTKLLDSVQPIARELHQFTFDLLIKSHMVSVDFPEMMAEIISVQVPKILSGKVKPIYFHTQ

Point of comparison: `CCC(CC)CO`, “activity change, negative = inhibition” value 8.13%. Against it:
- O=C(O)C(=O)Cc1ccccc1 — lower, 2.01%
- BrCc1cccc(Oc2ccccc2)c1 — lower, -19.7%
- O=C(O)c1cc(Br)c(O)c(Br)c1 — lower, -22.2%
- O=C1c2ccccc2C(=O)N1CCl — lower, 1.75%
- C=COCCOCCOCCOC=C — lower, 4.88%
- OCCN(CCO)c1cccc(Cl)c1 — lower, -11%

For `Nc1ccc(S(=O)(=O)Nc2ccc(Cl)nn2)cc1`, the “activity change, negative = inhibition” value was -5.25% [at 27 µM].

biological target: Androgen receptor (Homo sapiens) (UniProt P10275); experiment: qHTS assay to identify small molecule agonists of the androgen receptor (AR) signaling pathway (AID 743036; active = well fitted activation curve with a large enough effect in the signal ratio in the repeat runs, with a control signal flat, not every such curve was filed as active; the % refers to the signal ratio); details: HEK293 AR-UAS-bla GripTite, beta-lactamase FRET ratio, 16 h; series mostly up to 62.4 µM; activation: at the top concentration
How it was run: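 Beta-lactamase under UAS control, stably integrated in HEK293 GripTite cells, reports receptor activation. After 16 h compound treatment, cells received FRET substrate for 2 h at room temperature before fluorescence reading.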

Point of comparison: `C=COCCOCCOCCOC=C`, “activation” value 27.4%. Against it:
- O=C(O)C(=O)Cc1ccccc1 — lower, 5.21%
- O=C(O)c1cc(Br)c(O)c(Br)c1 — lower, -3.62%
- O=C1c2ccccc2C(=O)N1CCl — lower, 5.44%
- OCCN(CCO)c1cccc(Cl)c1 — lower, -0.322%

With `Nc1ccc(S(=O)(=O)Nc2ccc(Cl)nn2)cc1` the outcome was “inactive”.

biological target: Androgen receptor (Homo sapiens) (UniProt P10275); experiment: qHTS assay to identify small molecule agonists of the androgen receptor (AR) signaling pathway using the MDA cell line (AID 743040; also: nearly all actives have a fitted effect of over 20% in size); details: MDA-kb2 AR-luc cells, MMTV luciferase, 16 h, active compounds read high; series mostly up to 70.3 µM; activity change: at the top concentration
How it was run: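 Cells plated, 5 h at 37C/0% CO2; compound or DMSO pinned; 16 h at 37C; ONE-Glo added; luminescence measured after 30 min at room temperature. Reporter line: MDA-kb2 with MMTV-luciferase responsive to AR and GR.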

Point of comparison: `CC(C)(C)OC(=O)c1ccc(O)cc1`, “activity change” value -3.05%. Against it:
- CCC(CC)CO — higher, -0.191%
- O=C(O)C(=O)Cc1ccccc1 — higher, -0.419%
- BrCc1cccc(Oc2ccccc2)c1 — higher, -0.824%
- O=C(O)c1cc(Br)c(O)c(Br)c1 — higher, 3.75%
- O=C1c2ccccc2C(=O)N1CCl — higher, 0.643%
- C=COCCOCCOCCOC=C — higher, -2.02%
- OCCN(CCO)c1cccc(Cl)c1 — higher, -0.0542%

For `Nc1ccc(S(=O)(=O)Nc2ccc(Cl)nn2)cc1`, the outcome was “inactive”.

system: not listed separately; experiment: qHTS assay to identify small molecule antagonists of the androgen receptor (AR) signaling pathway using the MDA cell line - cell viability counter screen (AID 743041; also: nearly all actives have a fitted effect of over 45% in size); details: MDA-kb2 viability, CellTiter-Fluor, 16 h, cells co-treated with R1881 androgen agonist; series mostly up to 70.3 µM; viability change, negative = cytotoxic: at the top concentration
How it was run: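 Cells were plated at 3,000 per well and left 5 h. Compounds in DMSO were then pinned in, followed by R1881. After 16 h at 37C, CellTiter-Fluor fluorescence gave viability.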

Point of comparison: `CN(CCOc1ccc(NS(C)(=O)=O)cc1)CCc1ccc(NS(C)(=O)=O)cc1`, “viability change, negative = cytotoxic” value 0.683%. Against it:
- CCC(CC)CO — lower, -6.18%
- CC1COc2ccccc2N1 (centres undefined) — higher, 2.36%
- CC(C)(C)OC(=O)c1ccc(O)cc1 — lower, 0.0931%
- CC(C)OC(=O)CCCCC(=O)OC(C)C — lower, -4.22%
- CC(C)CC(=O)O — higher, 5.67%
- CCCCCCCCC1CCC(=O)O1 (centres undefined) — higher, 3.74%
- Cc1cccc2nccnc12 — higher, 4.16%
- CCCCCOC(=O)CCC — lower, 0.629%
- CN1C(C)(C)CCCC1(C)C — lower, -2.25%
- C[C@@H]1O[C@@H](O[C@@H]2[C@@H](O)[C@H](OCCc3ccc(O)c(O)c3)O[C@H](CO[C@@H]3O[C@H](CO)[C@@H](O)[C@H](O)[C@H]3O)[C@H]2OC(=O)/C=C/c2ccc(O)c(O)c2)[C@H](O)[C@H](O)[C@H]1O — lower, -7.67%
- O=C(O)C(=O)Cc1ccccc1 — lower, -7.09%
- Nc1ncnc(Nc2ccccc2)n1 — higher, 6.05%
- C=C(C)C(=O)OCC(C)(C)COC(=O)C(=C)C — higher, 1.7%
- CCOC(=O)CC(=O)c1ccccc1 — lower, -2.08%
- Cc1c(I)c(=O)n(-c2ccccc2)n1C — higher, 16.2%
- COc1ccc(S(=O)(=O)N2c3ccc(Cl)cc3[C@@](O)(c3ccccc3Cl)[C@H]2C(=O)N2CCC[C@@H]2C(N)=O)cc1OC — higher, 11.9%
- CC(C)C[C@H](NC(=O)CNC(=O)[C@H](Cc1ccc(O)cc1)NC(=O)[C@H](CO)NC(=O)[C@H](Cc1c[nH]c2ccccc12)NC(=O)[C@H](Cc1cnc[nH]1)NC(=O)[C@@H]1CCC(=O)N1)C(=O)N[C@@H](CCCN=C(N)N)C(=O)N1CCC[C@H]1C(=O)NCC(N)=O (stereo in doubt) — higher, 6.5%
- O=C(O)c1cc(Br)c(O)c(Br)c1 — higher, 4.41%
- O=C1c2ccccc2C(=O)N1CCl — higher, 8.35%
- NCCN1CCOCC1 — lower, -3.26%
- C=COCCOCCOCCOC=C — lower, -0.874%
- OCCN(CCO)c1cccc(Cl)c1 — lower, -0.427%
- CCOc1cc([N+](=O)[O-])c(OCC)cc1N1CCOCC1 — lower, -1.44%

In the case of `NCCS`, the Potency is reported as “inactive”.
In the case of `O=C(NCCN1CCOCC1)c1ccc(Cl)cc1`, the Potency is reported as “inactive”.
For `Nc1ccc(S(=O)(=O)Nc2ccc(Cl)nn2)cc1`, the Potency was “inactive”.

Point of comparison: `c1ccc2nccnc2c1`, “viability change, negative = cytotoxic” value -3.25% [at 95 µM]. Against it:
- COc1ccc(Br)c(C)c1 — higher, 2.32% [at 95 µM]
- BrCCCCCBr — higher, 3.63% [at 95 µM]

Compound `COC(=O)C1CC(=O)C(C(=O)OC)CC1=O` (centres undefined) has a viability change, negative = cytotoxic of 6.75% [at 8.47 µM].

For `O=C1c2ccccc2C(=O)C1c1ccccc1`, the “viability change, negative = cytotoxic” value was -1.63% [at 32.5 µM].

biological target: Androgen receptor (Homo sapiens) (UniProt P10275); experiment: qHTS assay to identify small molecule antagonists of the androgen receptor (AR) signaling pathway using the MDA cell line (AID 743042; also: nearly all actives have a fitted effect of over 55% in size); details: MDA-kb2 AR-luc, MMTV luciferase, R1881 antagonist, 16 h; series mostly up to 70.3 µM; activity change, negative = inhibition: at the top concentration
How it was run: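 Antagonist mode: compounds plus R1881 agonist added to MDA-kb2 AR-luc cells, incubated 16 h at 37C. Luciferase reporter luminescence quantified, with multiplexed CellTiter-Fluor readout for cell viability.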

Point of comparison: `CCC(CC)CO`, “activity change, negative = inhibition” value 1.65%. Against it:
- CC(C)(C)OC(=O)c1ccc(O)cc1 — lower, -13.9%
- O=C(O)C(=O)Cc1ccccc1 — lower, 1.43%
- BrCc1cccc(Oc2ccccc2)c1 — lower, -1.01%
- O=C(O)c1cc(Br)c(O)c(Br)c1 — lower, 0.738%
- O=C1c2ccccc2C(=O)N1CCl — higher, 5.88%
- C=COCCOCCOCCOC=C — lower, -8.05%
- OCCN(CCO)c1cccc(Cl)c1 — lower, 0.645%

In the case of `Nc1ccc(S(=O)(=O)Nc2ccc(Cl)nn2)cc1`, the Potency is reported as “inactive”.
